Data taken from PubChem BioAssay (NCATS).
Activity calls are given as the source filed them. Calls follow the shape of the full dose curve.

Assay: qHTS drug screen for cell cycle checkpoint inhibitors in PARPi-resistant BRCA-mutant ovarian cancer cell lines. (AID 1963452)
Settings: PEO1/OlaR viability, CellTiter-Glo luminescence, 96 h, stronger effect = lower value
Text: Women's Malignancies Branch, Center for Cancer Research (CCR),
National Cancer Institute (NCI), National Institutes of Health (NIH), Bethesda, MD
Poly (ADP-ribose) polymerase inhibitors (PARPis) have changed the treatment paradigm in breast cancer gene (BRCA) - mutant high-grade serous ovarian carcinoma (HGSC). However, most patients eventually develop resistance to PARPis, highlighting an unmet need for improved therapeutic strategies. Using high-throughput drug screens, we identified ataxia telangiectasia and rad3-related protein/checkpoint kinase 1 (CHK1) pathway inhibitors as cytotoxic and further validated the activity of the CHK1 inhibitor (CHK1i) prexasertib in PARPi-sensitive and -resistant BRCA-mutant HGSC cells and xenograft mouse models. CHK1i monotherapy induced DNA damage, apoptosis, and tumor size reduction. We then conducted a phase 2 study (NCT02203513) of prexasertib in patients with BRCA-mutant HGSC. The treatment was well tolerated but yielded an objective response rate of 6% (1 of 17; one partial response) in patients with previous PARPi treatment. […] BRCA reversion mutation in previously PARPi-treated BRCA-mutant patients was not associated with resistance to CHK1i.
Among others, 1082 oncology drugs, both approved and investigational, were prioritized based on their status in clinical trial development. […] Drugs with average Z-AUC values less than -1.0 in all three cell lines were classified as "hits" resulting in 151 oncology drug hits. The screen also confirmed cross-resistance between olaparib and other PARPis (rucaparib, niraparib, and talazoparib) in PARPi-resistant PEO1/OlaR and PEO4.
[1] G. L. Lin, K. M. Wilson, M. Ceribelli, B. Z. Stanton, P. J. Woo, S. Kreimer, E. Y. Qin, X. Zhang, J. Lennon, S. Nagaraja, P. J. Morris, M. Quezada, S. M. Gillespie, D. Y. Duveau, A. M. Michalowski, P. Shinn, R. Guha, M. Ferrer, C. Klumpp-Thomas, S. Michael, C. McKnight, P. Minhas, Z. Itkin, E. H. Raabe, L. Chen, R. Ghanem, A. C. Geraghty, L. Ni, K. I. Andreasson, N. A. Vitanza, K. E.Warren, C. J. Thomas, M. Monje, Therapeutic strategies for diffuse midline glioma from high-throughput combination drug screening. Sci. Transl. Med. 11, (2019).
[2] T. M. Yamamoto, A. McMellen, Z. L. Watson, J. Aguilera, R. Ferguson, E. Nurmemmedov, T. Thakar, G. L. Moldovan, H. Kim, D. M. Cittelly, A. M. Joglar, E. P. Brennecke, H. Wilson, K. Behbakht, M. J. Sikora, B. G. Bitler, Activation of Wnt signaling promotes olaparib resistant ovarian cancer. Mol. Carcinog. 58, 1770 - 1782 (2019).
PROTOCOL TABLE (as described by Inglese J, Shamu CE and Guy RK. 2007)
SEQUENCE No. (e.g., 1, 2, 3, etc.); […] (e.g., Cells, Incubation, Reagent, etc.); VALUE; DESCRIPTION.
1; Compounds; 20nL; 1536-well white tissue culture-treated plates.
2; Cells; 5 uL; PEO1, PEO4, and PEO1/OlaR cells at 600 cells per well.
3; Incubation; 96 hr; 37C, 95% humidity, 5% CO2.
4; Reagent; 3 uL; CellTiter-Glo (Promega).
5; Incubation; 15 min; room temperature.
6; Detection; Luminescence, PHERAstar (BMG Labtech) plate reader.
NOTES (numbers refer to Sequence numbers above)
1. MIPE 5.0 compounds were acoustically dispensed by Echo Acoustic Liquid Handler (Beckman Coulter Life Sciences). Each compound was plated at an 11-point concentration range with 1:3 dilution. Bortezomib, a proteasome inhibitor (final concentration, 20 uM), was used as a positive.
2. PEO1, PEO4, and PEO1/OlaR were trypsinized and dispensed in 5 uLof growth medium using a Multidrop Combi dispenser at a density of 600 cells per well to allow compounds to be present during the exponential growth phase.
3. Plates were incubated for 96 hours at standard incubator conditions and covered by a stainless steel gasketed lid to prevent evaporation.
4. Three microliters of CellTiter-Glo (Promega) were added to each well.
5. Plates were incubated at room temperature for 15 min with a stainless-steel lid in place.
6. Luminescence readings were taken using PHERAstar (BMG Labtech). […]

[1] = measured here: PEO1 parental Z-AUC

Compound	Z-AUC	Z-AUC [1]	Z-AUC (measured here: PEO4 Z-AUC)
Clc1ccc(C(Cn2ccnc2)OCc2c(Cl)cccc2Cl)c(Cl)c1 (configuration not stated)	0.975 (inactive)	0.252	0.49
O=c1cc(N2CCOCC2)oc2c(-c3ccccc3)cccc12	0.98 (inactive)	0.743	0.809
O=C(NCCO[N+](=O)[O-])c1cccnc1	-0.64 (inactive)	-0.487	-0.272
CC1=C(C)C(=O)C(C(CCCCCC(=O)O)c2ccccc2)=C(C)C1=O (configuration not stated)	0.121 (inactive)	0.192	0.237
CC(=O)NC[C@H]1CN(c2ccc(N3CCOCC3)c(F)c2)C(=O)O1	-0.303 (inactive)	-0.362	-0.619
CCOC(=O)c1c(C)n(C)c2ccc(O)cc12	1.13 (inactive)	0.765	0.891
CN(C)C(=O)COC(=O)Cc1ccc(OC(=O)c2ccc(N=C(N)N)cc2)cc1	-0.267 (inactive)	-0.623	-0.684
S=c1nc[nH]c2nc[nH]c12	-0.8 (inactive)	-0.506	-0.594
CCN(CC)CCOc1ccc(Cc2ccccc2)cc1	1.12 (inactive)	0.729	0.289
Cc1cccc(CN2CCN(C(c3ccccc3)c3ccc(Cl)cc3)CC2)c1 (configuration not stated)	-1.46 (inactive)	-0.604	-1
Nc1ccc(S(N)(=O)=O)cc1	0.067 (inactive)	0.495	0.56
Cc1ccc(C)c(OCCCC(C)(C)C(=O)O)c1	1.52 (inactive)	1.37	1.5
Nc1nc(Cl)nc2c1ncn2[C@H]1C[C@H](O)[C@@H](CO)O1	-0.756 (inactive)	-0.859	-0.649
Cc1ccc(C(=O)c2cc(O)c(O)c([N+](=O)[O-])c2)cc1	-0.393 (inactive)	-0.655	-0.817
